Source: PubChem BioAssay (NCI)
About 79,000 compounds went through this panel and 15% of them were active in at least one assay; those are over-represented in the sample as a whole. No stated cut-off is given here; in the data, active means growth inhibition above about 70%; inactive means the rest.

Key:
[1] = NCI Yeast Anticancer Drug Screen. Data for the rad50 strain (AID 155);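 further: 0% = growth of vehicle-only cultures of the same strain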; details: S. cerevisiae rad50 strain growth inhibition; at 50.0 µM; active compounds read high
Summary of the method: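 Readout: growth inhibition relative to vehicle-treated cultures. Compound exposure was carried out in a genetically defined yeast strain deficient in DNA damage repair.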

[2] = NCI Yeast Anticancer Drug Screen. Data for the mec2-1 strain (AID 157); details: S. cerevisiae mec2-1 strain, at 50.0 µM, active compounds read high
Summary of the method: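 Readout is yeast growth inhibition, normalised to vehicle-treated controls, in the mec2-1 strain exposed to compound.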

[3] = NCI Yeast Anticancer Drug Screen. Data for the sgs1 mgt1 strain (AID 161);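 further: 0% = growth of cultures given vehicle only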; details: S. cerevisiae sgs1 mgt1 strain, at 50.0 µM, active compounds read high
Summary of the method: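 Compounds are added to genetically altered yeast, and growth is compared with cultures given vehicle alone to give percent inhibition.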

[4] = NCI Yeast Anticancer Drug Screen. Data for the cln2 rad14 strain (AID 165);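 further: 0% = growth equal to vehicle treated cultures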; details: S. cerevisiae cln2 rad14 strain, at 50.0 µM, active compounds read high
Summary of the method: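 Relative to vehicle controls, growth inhibition of compound-treated cln2 rad14 yeast was recorded.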

[5] = NCI Yeast Anticancer Drug Screen. Data for the bub3 strain (AID 167); details: S. cerevisiae bub3 mutant strain, at 50.0 µM, active compounds read high
Summary of the method: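 Readout: yeast growth inhibition, expressed relative to vehicle-only wells. The test organism is a mutant strain from a panel with lesions in DNA repair or checkpoint genes.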

[6] = NCI Yeast Anticancer Drug Screen. Data for the mlh1 rad18 strain (AID 175); details: S. cerevisiae mlh1 rad18 strain growth inhibition; at 50.0 µM; active compounds read high
Summary of the method: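 Test agents were incubated with a yeast strain of defined genotype (DNA damage repair defect). Inhibition of growth was derived by comparison with vehicle-exposed cultures.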

Measured: growth inhibition

c1ccc(C(=C2C(=C(c3ccccc3)c3ccccc3)c3nc4ccccc4nc32)c2ccccc2)cc1
inactive: [1] 26.8% | [2] 8.8% | [3] 7% | [4] 16.9% | [5] -1.05% | [6] 8.1%

O=[N+]([O-])c1cccc(S(=O)(=O)NC2c3ccccc3Oc3ccccc32)c1
inactive: [1] 22% | [2] -3.65% | [3] 26.9% | [4] 21.4% | [5] -10.7% | [6] 24.8%

Cc1cc2c(C(C)C)c(O)c(O)c(C=Nc3cccc(O)c3)c2c(O)c1-c1c(C)cc2c(C(C)C)c(O)c(O)c(C=Nc3cccc(O)c3)c2c1O
inactive: [1] 27.8% | [2] 26% | [3] 44% | [4] 46.1% | [5] 50.8% | [6] 58.3%

CCCCC(Nc1nncs1)Nc1nncs1
inactive: [1] -8.9% | [2] -18% | [3] 9.85% | [4] 3.7% | [5] 11.3% | [6] 2.6%

COc1ccc(-c2coc3c4c(c5c(c3c2=O)OC(C)(C)CC5)OC(C)(C)C=C4)cc1OC
inactive: [1] 11.3% | [2] 10.8% | [3] 15.7% | [4] 38% | [5] 18.1% | [6] 39.5%

CCC1CCC(Cc2ccncc2)CC1 (stereo unspecified)
inactive: [1] 3.65% | [2] -7.4% | [3] -11.9% | [4] -78.9% | [5] 13.4% | [6] -0.9%

CN(C(=O)c1ccco1)C(=S)N1CCN(c2ccccc2)CC1
inactive: [1] -17% | [2] -1.95% | [3] -0.7% | [4] 10.2% | [5] 13.8% | [6] -13.3%

CN(C)c1ccc(/C=N/NC(=S)Nc2cccc3cccnc23)cc1
inactive: [1] 18.6% | [2] -3.05% | [3] 1.4% | [4] 20.3% | [5] 20.6% | [6] -2.8%

CC1(OC(=O)Nc2ccccc2)CCCCC1
inactive: [1] 5.75% | [2] -0.8% | [3] 0.9% | [4] 3.55% | [5] 3.55% | [6] -9.95%

COC(=O)[C@@]12C(=O)N[C@@H](Cc3ccccc3)[C@@H]1[C@H](C)C(C)=C[C@@H]2CO
inactive: [1] -27.4% | [2] -45.3% | [3] -44.9% | [4] -27.8% | [5] -32.2% | [6] -24.3%

CC(=O)c1ccc(OC(=O)Nc2ccc(C)cc2)cc1
inactive: [1] -2.25% | [2] 27.3% | [3] 17.8% | [4] -6.2% | [5] 26.5% | [6] 15.6%

CCOc1ccccc1C=C1c2ccccc2C(=O)c2ccccc21
inactive: [1] 10.3% | [2] -7.6% | [3] -3.6% | [4] -21.6% | [5] 18.1% | [6] 6.25%

Cc1ccc(NC(=O)C(=O)Cc2cc[n+]([O-])cc2)cc1
inactive: [1] -1.9% | [2] -1.5% | [3] 11.9% | [4] 7.6% | [5] 3.55% | [6] 4.05%

Brc1ccc(-c2cc(-c3ccc4c(c3)OCO4)c(-c3cccs3)n2Cc2ccccc2)cc1
inactive: [1] -17.9% | [2] -7.55% | [3] -0.5% | [4] 20.1% | [5] -24.6% | [6] -30.1%

Cc1cccc(NC(=O)CC(=O)N2N=C(N3c4ccccc4Sc4ccccc43)CC2c2ccccc2)c1 (stereo unspecified)
inactive: [1] -1.85% | [2] -5.5% | [3] -10.1% | [4] -9.55% | [5] -5.35% | [6] -41.8%

CCCCOc1ccc2nc(C)cc(N/N=C/c3ccc(OC)c4ccccc34)c2c1
inactive: [1] 46.4% | [2] 19.6% | [3] 44.1% | [4] 42.9% | [5] -2.35% | [6] 41.1%

CC(=O)CCC(=O)CC(=O)CCC(=O)Nc1cc(Cl)ccc1Cl
inactive: [1] 15.3% | [2] 24.2% | [3] 19.9% | [4] 31.2% | [5] 2.5% | [6] 6.2%

Cc1ccccc1C(=O)NNC(=O)c1ccc2ccccc2c1
inactive: [1] 7.3% | [2] -9.1% | [3] -3.9% | [4] 9.35% | [5] -13.2% | [6] -9.45%

CC1(C)OC(=O)C(=Cc2ccc(O)cc2)C(=O)O1
inactive: [1] -20.9% | [2] -9.45% | [3] -34.5% | [4] -4.6% | [5] -21.5% | [6] -34.3%

CCOC(=O)c1ccc([N+](=O)[O-])cc1
inactive: [1] -9.55% | [2] -12% | [3] -17.4% | [4] -29.2% | [5] -18.6% | [6] 21.1%

Cc1ccc(/C(C#N)=C/c2ccccc2)cc1
inactive: [1] 32.8% | [2] 26.4% | [3] 21% | [4] 19.6% | [5] 18.8% | [6] 9.65%
